IDE cell activ: boosts human insulin-degrading enzyme activity in HEK cells; P14735; FAbeta-B cleavage, fluorescence polarization; 0% vehicle, 100% cell-free pure enzyme wells; activation, % at 5.96 µM; actives 0.073% (n = 340,000); AID 493087;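 active = activation above the mean of all tested compounds plus 3 SD, set per screening campaign, cut at about 17% in these data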
CRFBP-R2 agonist: agonists of human CRF-binding protein/CRF-R2 receptor complex; HEK293 CRF-R2/CRF-BP, calcium dye fluorescence (FLIPR); percent of saturating CRF peptide response; activation, % at 13.2 µM; actives 0.46% (n = 350,000); AID 588473;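 active = activation of at least 50%, plus an integration ratio under a set limit after plate pattern correction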;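 also: plate controls were neutral control wells without compound for no effect and CRF at EC100 for full effect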
RTF Ca sens act: cardiac RTF calcium sensitization | IANBD-labeled TnC RTF fluorescence at EC20 calcium; 0% EC20 calcium, 100% full calcium | activation, % at 7.2 µM | actives 0.24% (n = 340,000);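 active = activation above the mean over all tested compounds plus 3 SD, cut at about 30% in these data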;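 also: rise in fluorescence read as greater calcium sensitivity of cardiac thin filaments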
RTF Ca sens inh: cardiac RTF calcium desensitization | P19429+P45379 | IANBD-labeled cardiac RTF, Ca2+ fluorescence | inhibition, % at 7.15 µM | actives 0.12% (n = 340,000);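 active = inhibition above the mean inhibition of all tested compounds plus 3 SD, cut at about 17% in these data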;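 also: assay run at fixed EC70 calcium of 1.6 mM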
IDE inh: inhibitors of human insulin-degrading enzyme in cells. P14735. HEK cells, FAbetaB cleavage, fluorescence polarization. inhibition, % at 5.59 µM. actives 0.41% (n = 320,000). AID 434962;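 active = percent inhibition above the average of all tested compounds plus 3 SD, set per screening campaign, cut at about 16% in these data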;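 also: IDE supplied by intact live HEK cells; FP after avidin binding of uncleaved biotin substrate so inhibition keeps polarization high; 0% = DMSO wells and 100% = 60 µM reference IDE inhibitor Ii1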
CRFR2-BP antag: antagonists of CRF-binding protein/CRF-R2 receptor complex | AID 588475 | HEK293 CRF-R2/CRF-BP, CRF-induced calcium fluorescence | inhibition, % at 11.8 µM | actives 0.59% (n = 350,000);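 active = inhibition of the ligand-induced calcium signal above about 50% at the single tested concentration, limit read from the data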
* = called active by the depositor. The list is not random: actives were taken first. Their share in the collection is about 1.5%.

For COc1ccccc1N(CC(=O)N1CCN(c2ccccc2)CC1)S(=O)(=O)c1ccc(C)cc1 the results were IDE cell activ -2.6, CRFBP-R2 agonist 2.8, RTF Ca sens act 0.0, RTF Ca sens inh -5.3, IDE inh -1.7 and CRFR2-BP antag -18.5.
COc1ccc(OC)c(/C=C2\SC(=S)N(Cc3cccnc3)C2=O)c1 was read as IDE cell activ -13.1, CRFBP-R2 agonist 136.5*, RTF Ca sens act 9.3, RTF Ca sens inh -14.8, IDE inh 4.5 and CRFR2-BP antag -182.7.
`Cc1cc(C)nc(SCC(=O)NC(=O)c2ccccc2O)n1` gave IDE cell activ -4.1, CRFBP-R2 agonist 0.4, RTF Ca sens act 38.8*, RTF Ca sens inh -6.3, IDE inh 1.7 and CRFR2-BP antag -11.2.
For O=C(CCN1CCCCC1=O)NC1CCCN(Cc2ccc(Cl)cc2)C1 (stereo unspecified) the results were IDE cell activ -0.3, CRFBP-R2 agonist 0.1, RTF Ca sens act 4.0, RTF Ca sens inh -7.2, IDE inh -1.0 and CRFR2-BP antag 88.9*.
`O=C(ON=C1CCN(c2ccc([N+](=O)[O-])cc2)CC1)c1ccccc1` gave IDE cell activ -0.3, CRFBP-R2 agonist -2.4, RTF Ca sens act -1.3, RTF Ca sens inh -0.4, IDE inh -0.1 and CRFR2-BP antag 64.3*.
Screening COC(=O)/N=C/c1c(NCc2ccccc2)nc2c(C)cccn2c1=O returned IDE cell activ -3.0, CRFBP-R2 agonist -0.7, RTF Ca sens act -2.6, RTF Ca sens inh -15.3, IDE inh 5.8 and CRFR2-BP antag -5.6.
`O=[N+]([O-])c1cc(/C=N\O)ccc1Oc1ccc(F)cc1` gave IDE cell activ 3.2, CRFBP-R2 agonist -0.6, RTF Ca sens act 0.8, RTF Ca sens inh 0.9, IDE inh 3.8 and CRFR2-BP antag 78.9*.
COc1ccc(C2=CC3=C(Br)C(=O)C(C)(O)C(=O)C3=CO2)cc1 (stereo unspecified) was read as IDE cell activ -1.1, CRFBP-R2 agonist 0.6, RTF Ca sens act -11.2, RTF Ca sens inh 2.6, IDE inh 2.8 and CRFR2-BP antag 1.9.
O=S(=O)(Nc1nc2ccccc2s1)c1ccc(Cl)s1 was read as IDE cell activ 2.6, CRFBP-R2 agonist -0.2, RTF Ca sens act -10.9, RTF Ca sens inh -6.1, IDE inh 4.0 and CRFR2-BP antag 58.4*.
Cc1cc2c(cc1S(=O)(=O)CCC(=O)NC1CCCCC1C)OCC(=O)N2 (stereo unspecified) was read as IDE cell activ 8.6, CRFBP-R2 agonist 83.3*, RTF Ca sens act 2.4, RTF Ca sens inh -2.2, IDE inh 0.5 and CRFR2-BP antag -87.1.
For Cc1ccc(/C=C2\CCC3=C2OC(N)=C(C#N)C3c2ccc(C)cc2)cc1 (stereo unspecified) the results were IDE cell activ -43.9, CRFBP-R2 agonist 252.9*, RTF Ca sens act 84.2*, RTF Ca sens inh -99.7, IDE inh 56.4* and CRFR2-BP antag -296.6.
For CC(C)NC(=O)/C(C#N)=C/c1ccc(N(C)C)o1 the results were IDE cell activ -19.1, CRFBP-R2 agonist 30.9, RTF Ca sens act 72.9*, RTF Ca sens inh -74.7, IDE inh 15.1 and CRFR2-BP antag -24.4.
CCn1nc(C)cc1-c1nnc(Sc2ncc([N+](=O)[O-])s2)n1C was read as IDE cell activ -5.7, CRFBP-R2 agonist -1.2, RTF Ca sens act -4.2, RTF Ca sens inh -5.4, IDE inh -4.8 and CRFR2-BP antag 96.8*.
For Cc1cc(C(F)(F)F)n(-c2nc(C(=O)N/N=C/c3ccc(F)cc3)cs2)n1 the results were IDE cell activ 6.3, CRFBP-R2 agonist -1.6, RTF Ca sens act 1.0, RTF Ca sens inh -2.8, IDE inh 2.9 and CRFR2-BP antag 71.1*.
CSCc1nc2scc(-c3ccccc3)c2c(=O)[nH]1 was read as IDE cell activ -2.9, CRFBP-R2 agonist 1.4, RTF Ca sens act -1.4, RTF Ca sens inh -1.3 and CRFR2-BP antag -12.1.
`CCOC(=O)N1CCC2(CC1)C(C#N)=C(N)Oc1c2c(C)nn1-c1cccc(Cl)c1` gave IDE cell activ 4.5, CRFBP-R2 agonist 2.6, RTF Ca sens act 0.7, RTF Ca sens inh -4.7, IDE inh -3.0 and CRFR2-BP antag -49.7.
Screening O=C(Cc1ccc(Cl)cc1)c1c[nH]c(C(=O)NCCCn2ccnc2)c1 returned IDE cell activ -0.6, CRFBP-R2 agonist 6.4, RTF Ca sens act 5.3, RTF Ca sens inh 3.2, IDE inh -4.1 and CRFR2-BP antag -9.8.
Screening O=C(CCC(=O)c1ccccc1)Nc1ccccc1OC(F)F returned IDE cell activ 4.7, CRFBP-R2 agonist -3.3, RTF Ca sens act -1.1, RTF Ca sens inh -5.4, IDE inh 1.0 and CRFR2-BP antag -10.0.
Screening O=C(O)c1cccc(S(=O)(=O)N2CCN(Cc3ccc4c(c3)OCO4)CC2)c1 returned IDE cell activ 2.5, CRFBP-R2 agonist -0.1, RTF Ca sens act -8.9, RTF Ca sens inh -3.5, IDE inh 3.6 and CRFR2-BP antag -3.0.
For CN(Cc1ccccn1)C(=O)C1CCC(=O)N(Cc2cccc(C(F)(F)F)c2)C1 (stereo unspecified) the results were IDE cell activ -5.2, CRFBP-R2 agonist 5.5, RTF Ca sens act -0.8, RTF Ca sens inh -0.7, IDE inh 0.6 and CRFR2-BP antag 52.9*.
For CC1=C(C(=O)OCc2ccccc2)C(c2ccc(Br)cc2)NC(=O)N1CCCC(=O)O (stereo unspecified) the results were CRFBP-R2 agonist -0.3, IDE inh -7.9 and CRFR2-BP antag 10.6.
Screening Cc1sc2nc(CN(Cc3cccs3)C(=O)NC3CCCCC3)[nH]c(=O)c2c1C returned IDE cell activ -1.9, CRFBP-R2 agonist -0.3, RTF Ca sens act -5.7, RTF Ca sens inh -11.3, IDE inh 1.9 and CRFR2-BP antag 52.2*.
CCOc1ccccc1NC(=O)CCNC(=O)C1CCN(S(=O)(=O)c2ccccc2)CC1 was read as CRFBP-R2 agonist -1.7 and CRFR2-BP antag -7.9.
For Cn1nc(Cc2n[nH]c(=S)n2C)c2ccccc2c1=O the results were IDE cell activ 4.2, CRFBP-R2 agonist 2.8, RTF Ca sens act 0.0, RTF Ca sens inh 3.8, IDE inh 7.6 and CRFR2-BP antag -1.7.
Oc1ccc(C[C@@H]2CNCCN2CCc2cc(C(F)(F)F)cc(C(F)(F)F)c2)cc1 was read as IDE cell activ 5.5, CRFBP-R2 agonist 6.7, RTF Ca sens act -4.9, RTF Ca sens inh -0.8, IDE inh 0.6 and CRFR2-BP antag -14.0.
Screening CCN1C(=O)/C(=C2/Sc3ccccc3N2CC)SC1=S returned IDE cell activ 7.8, CRFBP-R2 agonist 4.5, RTF Ca sens act 9.7, RTF Ca sens inh -10.8, IDE inh -0.3 and CRFR2-BP antag -4.0.
CC(C)Cc1csc(NC(=O)c2ccc(Cl)cc2)c1C(=O)O was read as IDE cell activ 2.2, CRFBP-R2 agonist 27.3, RTF Ca sens act 1.6, RTF Ca sens inh -1.4, IDE inh -1.4 and CRFR2-BP antag 94.9*.

High-throughput results as filed in PubChem.
